Data: PubChem BioAssay AID1347417 (National Center for Advancing Translational Sciences (NCATS), 2020)
Screen size: about 120,000 compounds; about 5,300 (4.4%) were called active. Where a call stands in place of a potency, no number is given. Roughly 22% stayed inconclusive and do not appear here. Calls follow the shape of the dose curve; as a rule, active = well fitted inhibition curve with a large enough effect; inconclusive = small, poorly fitted or top-dose-only effect; inactive = no such curve, though single readings can be large or run the other way. Only a selection was taken, and actives are over-represented in it overall.

Assay: qHTS Primary assay for Inhibitors of Plasmodium falciparum Dd2 growth in vitro; also: nearly all actives have a fitted effect of over 65% in size
Conditions: P. falciparum Dd2 growth, SYBR Green, 72 h; series mostly up to 28.9 µM
Outline: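 Infected erythrocytes (Dd2, 0.3% parasitemia, 2.5% hematocrit final) are added to compound in RPMI-1640/Albumax II medium, grown 72 h at 37C in low oxygen, then lysed with saponin/Triton-X containing SYBR Green and read by fluorescence.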
Potency is read from the fitted curve at half-maximal effect.

Row | SMILES | Potency
1 | O=C(c1cccc(-n2cnnc2)c1)N(Cc1ccsc1)CC1CCCO1 (stereo not drawn) | inactive
2 | CCN1c2cc(C(=O)Nc3ccc(OC)c(F)c3)ccc2C(=O)N2CCCCC21 (stereo not drawn) | inactive
3 | COCCOC1CN(C2CCN(C(=O)C3CCOCC3)CC2)C12CCCCC2 (stereo not drawn) | inactive
4 | COc1ccc(CNC(=O)NCC(=O)N2CCCCCCNC(=O)CC2c2ccccc2)cc1 (stereo not drawn) | 8.91 µM (active)
5 | COCCN1C(=O)c2ccccc2C(C(=O)NC2CCCCCC2)C12CCCCC2 (stereo not drawn) | inactive
6 | Cc1cc(N2CCN(c3cccc(C(F)(F)F)c3)CC2)n2nc(-c3ccccc3)nc2n1 | inactive
7 | Cc1ccc(S(=O)(=O)c2cn(Cc3ccccc3)c3cc(N4CCCC4)c(F)cc3c2=O)c(C)c1 | 12.6 µM (active)
8 | COc1ccc(-c2cc3c(nc2-c2ccccc2)nc(C(=O)NCCN(C)C)n3C)cc1OC | 3.98 µM (active)
9 | COc1ccccc1N1CCN(CCCNC(=O)c2cnn(-c3ccccc3Cl)c2C2CCN(C(=O)OC(C)(C)C)CC2)CC1 | 1.41 µM (active)
10 | O=C(NCCc1ccccc1)N1CCCCCC1CN1CCOCC1 (stereo not drawn) | 7.94 µM (active)
11 | O=C1CSC2(CCN(S(=O)(=O)c3ccc(F)cc3)CC2)N1Cc1ccco1 | inactive
12 | COCC(=O)Nc1ccc([C@H]2OCC(=O)N[C@@H]2CO)cc1 | inactive
13 | CCn1c(CN2CCC(C)CC2)nc2cc(NC(=O)c3ccccc3[N+](=O)[O-])ccc21 | 11.2 µM (active)
14 | CC(C)c1ccc(NC(=O)c2ccc3c(O)c(S(=O)(=O)c4ccccc4)c(=O)[nH]c3c2)cc1 | 11.2 µM (active)
15 | O=C(Cn1ccn2nc(-c3ccccc3)c(CO)c2c1=O)Nc1ccc2c(c1)CCC2 | inactive
16 | COc1ccc(N2CCN(CCCNC(=O)C3(CCO)CC34CCOCC4)CC2)cc1 (stereo not drawn) | inactive
17 | CCC(C)NC(=O)CN1CN(c2ccccc2)C2(CCN(C(=O)c3ccccc3OC)CC2)C1=O (stereo not drawn) | inactive
18 | CCNc1cc(N2CCC(CCC(=O)N3CCc4ccccc4C3)CC2)ncn1 | inactive
19 | CCOc1ccc(OCC)c(Nc2nc3ccccc3n3nnnc23)c1 | inactive
20 | CC1CCC(NC(=O)CN2C(=O)NC3(CCS(=O)(=O)CC3)C2=O)CC1 (stereo not drawn) | inactive
21 | CSc1ccc(C2c3c(oc4ccccc4c3=O)C(=O)N2CCCN2CCOCC2)cc1 (stereo not drawn) | inactive
22 | O=[S+]([O-])(c1ccccc1)N1CC2(CCCCN2Cc2cccnc2)Cc2ccccc21 (stereo not drawn) | 8.91 µM (active)
23 | CCn1cc(CN2CC[C@H]3C(=O)NCCCCCCN(Cc4ccncc4)[C@@H]3C2)c(C)n1 | inactive
24 | COCCNC(=O)c1nc(-c2cc(Cl)cc(Cl)c2)c2ccccn12 | inactive

Row | SMILES | Potency
25 | CCOc1ccc2c(n1)CCN(C(=O)C(C)C)C2 | inactive
26 | CC(C)(Oc1nn(CCOc2ccccc2)c2ccccc12)C(=O)NCCCn1ccnc1 | inactive
27 | COc1cccc(NC(=O)C(=O)NCC(c2ccc3c(c2)OCO3)N2CCN(C)CC2)c1 (stereo not drawn) | 7.94 µM (active)
28 | CN1C(=O)CS(=O)C12CCN(S(=O)(=O)c1ccc(F)cc1)CC2 (stereo not drawn) | inactive
29 | Cc1nn(C)cc1CN(C)C(=O)C1CN(S(=O)(=O)c2cccnc2)CC12CCCCC2 (stereo not drawn) | inactive
30 | COCC1CN(C(C)=O)CC12CCN(Cc1ccccc1OC)CC2 (stereo not drawn) | inactive
31 | CCC(C)N1Cc2cc(NC(=O)c3ccc([N+](=O)[O-])cc3)ccc2OCC1=O (stereo not drawn) | inactive
32 | CC1=C[C@@H](CNC(=O)COc2ccccc2)[C@H](C(C)C)C[C@H]1CC(=O)NCc1ccccn1 | inactive
33 | Cc1cccnc1NC(=O)C1c2ccccc2C(=O)N(C2CCCC2)C12CCCC2 (stereo not drawn) | inactive
34 | CC(=O)Nc1ccc2nc(SCCOc3cc(C)cc(C)c3)sc2c1 | inactive
35 | Cc1ccc(C)c(C(=O)NC2CCN(c3cnn(CC4CC4)c(=O)c3)CC2)c1 | inactive
36 | CS(=O)(=O)N1CCC(OC2CCN(C(=O)c3cccc(Cl)c3)CC2)CC1 | inactive
37 | Cn1nnnc1SCCCNCc1cccc(OCc2ccc(Cl)cc2)c1 | 12.6 µM (active)
38 | Cc1ccc(S(=O)(=O)NCc2nc3nc(C)cc(C)n3n2)cc1 | inactive
39 | O=C(Cn1nc(-c2ccccc2)n(CCc2ccccc2)c1=O)NC1CC1 | inactive
40 | COc1cccc(NC(=O)c2cnc3n[nH]c(-c4ccc(OC)cc4C)c3n2)c1 | inactive
41 | COc1ccccc1CNC(=O)CN1CCCC(CO)(CC2CC2)C1 (stereo not drawn) | inactive
42 | COc1cccc([S+](=O)([O-])N2CCC3(C2)C(=NC2CCCCC2)NC(=O)N3c2cccnc2)c1 (stereo not drawn) | inactive
43 | O=C1NCc2ccc(-c3cc4c(ccn4Cc4cccnc4)c(C4=CCOCC4)n3)cc21 | inactive
44 | Cc1cc(N2CCC(NC(=O)c3ccc(N(C)C)cc3)C2=O)ccc1F (stereo not drawn) | inactive
45 | COC[C@@H]1CN(C(=O)Cc2ccc(OC)cc2)C[C@H]1C(N)=O | inactive
46 | CN1C(=O)[C@H]2CN(Cc3ccccc3Cl)C[C@H]2C1=O | inactive
47 | Cn1cc(CN2CCN(Cc3ccccc3)CC2)ccc1=O | inactive
48 | COc1cccc(CN2CCN(Cc3ncccc3C)CC2)c1O | inactive
